According to PubChem BioAssay (NCI):
The panel holds about 83,000 compounds, 20% with a hit somewhere; the sample as a whole holds those more often.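 Single-concentration screen, 48 h exposure, 96-well plates. Endpoint: percent growth. Below 10 = active.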 A number with no mark means an inactive call. Activity calls are given as the source filed them.

system: HL-60(TB) leukemia; experiment: NCI-60 one-dose screen, 48 h (100 = growth as untreated, 0 = no growth, -100 = all killed); settings: 10 µM unless noted

Compound | growth
O=C1CCC(=O)N1C1CCCCC1 | 92.5%
Cc1cc(N(CCCNc2ccnc3cc(Cl)ccc23)Cc2ccccn2)nc(N2CCOCC2)n1 | 102%
COc1ccc(Nc2cc(NC(=O)CNc3cc(OC)c(Cl)c(OC)c3Cl)ncn2)cc1 | 75.1%
N#CC(=C1SCS1)[N+](=O)[O-] | -4.02% (active)
C=CCNc1ccccc1 | 125%
CCCNNC(=O)c1ccc(CNC(=O)/C=C/c2ccccc2)cc1 | 33.4% [2.5 µM]
COc1cccc(-c2nc3sccn3c2-c2ccnc(NCCN3CCCNS3(=O)=O)n2)c1 | 108%
COc1ccc(CCN2CC=Cn3c2nc2ccccc2c3=O)cc1 | -8.02% (active)
CSc1ccccc1C#C/C=C\C#Cc1ccccc1N1CCCC1=O | -33.4% (active)
C=C(C)[C@@H]1CC[C@]2(C(=O)NCCCCCCN(CCCN)CCCN)CC[C@]3(C)[C@H](CC[C@@H]4[C@@]5(C)CC[C@H](OCCCN)C(C)(C)[C@@H]5CC[C@]43C)[C@@H]12 | 37% [100 µM]
Clc1ccc2c(NCCCn3cnc4c(N5CCCC5)nc(Cl)nc43)ccnc2c1 | 81.6%
O=C(O)c1cn(C2CC2)c2cc(N3CCN(C(=O)N/N=C/c4cccc5ccccc45)CC3)c(F)cc2c1=O | 97.8%
COc1ccc(NC(=O)Cn2c(=O)sc3c(-c4ccc(Cl)cc4)cc(-c4ccc(Cl)cc4)nc32)cc1 | 80%
Cc1ccsc1C(NC(=O)c1ccccc1)c1cc(Cl)c2cccnc2c1O (stereo not given) | 12.4%
Cc1ccc([P+](Cc2ccccc2)(c2ccccc2)c2ccccc2)cc1 | -36.4% (active)
COc1cc2nccc(Oc3ccc(NC(=O)C4(C(=O)Nc5ccc(F)cc5)CC4)cc3)c2cc1OC | 8.85% (active)
COc1ccc(/C=C/C(=O)c2ccc(NC(=O)CSc3nnc(-c4cc(OC)c(OC)c(OC)c4)o3)cc2)cc1 | -53.4% (active)
CCOC(=O)n1cc(C2=C(c3ccc(OC)c(OC)c3)COC2=O)c2ccccc21 | -28.7% (active)
CCCCCCCCCC[N+](C)(C)N | 90.2%
Cc1cc2nc(C(Cl)Cl)nc(-c3ccccc3)n2n1 | -14.1% (active)

Compound | growth
CCOC(=O)c1c2ncccc2n2c(=O)n(-c3ccc(Cl)cc3)nnc12 | 80.5%
CS(=O)(=O)c1ccc(C(=O)N/N=C/c2cccc3ccccc23)cc1 | 37.5%
COc1ccc(C(=O)/C=C/c2cn(Cc3ccc(Cl)cc3)c3ccccc23)cc1 | 47.2%
O=C1OCC2=C1C(c1ccc3c(c1)OCO3)CC(=O)N2c1cccc(Cl)c1 (stereo not given) | 95.6%
O=C(Nc1ncc(Cc2ccccc2)s1)c1sc2ccccc2c1Cl | -9.41% (active)
CN(C)CCN1C(=O)c2cccc3c(-c4ccc5ncn(C6CCCCC6)c5c4)ccc(c23)C1=O | 13.8%
Fc1ccc(Nc2ccc3cc(OCCCN4CCOCC4)ccc3n2)cc1F | 75.4%
NS(=O)(=O)c1cn(-c2ncnc3nc[nH]c23)ccc1=O | 79.5%
COc1ccc(CCNc2nc3c(c(=O)n(Cc4ccc(Br)cc4)c(=O)n3C)n2C)cc1OC | 28.6%
O=[N+]([O-])c1ccc(-c2cc3c(Nc4ccc(Cl)c(C(F)(F)F)c4)ncnc3s2)cc1 | -41.3% (active)
N=C1N=C(N)CS1 | 112%
c1cc(OCCN2CCCCCC2)ccc1CNc1ccc2nc(CCC3CCCCC3)[nH]c2c1 | 22.9%
C/C(=N\NC(=S)N1CCCCC1)c1ccccn1 | -21.6% (active)
O=C1NC(=S)NC(=O)C1CC(=O)n1c(-c2ccccc2)nc2ccccc21 | 104%
Cc1nc(Nc2nc3ccccc3o2)nc(-c2cccc([N+](=O)[O-])c2)c1C(=O)Nc1ccc(F)c(Cl)c1 | -22.1% (active)
Cl.Fc1c[c-]c(-c2ccccn2)c(F)c1.[Pt].c1ccc(P(c2ccccc2)C([PH+](c2ccccc2)c2ccccc2)[PH+](c2ccccc2)c2ccccc2)cc1 | 8.71% (active)
COc1ccc(/C(C)=C(\c2ccc(Cl)cc2)c2ccc(OCCN3CCCC3)cc2)cc1 | 37.9%
COc1cccc(-c2cn3nc(-c4cn(C)c5ccccc45)sc3n2)c1 | 104%
CCN(CC)CCCC(C)Nc1cnc(C(=O)Nc2cccc3ccc(OC)nc23)cn1 (stereo not given) | 72.4%
CCN(CC)C(=O)C[N+](C)(C)CCOC(c1ccccc1)c1ccccc1 | 97.5%
